Reference: PubChem BioAssay (NCI)
This is part of a sample that, as a whole, favours compounds with a hit. Of some 79,000 tested, about 15% had one in any assay. The source made the active and inactive calls. Rule as the data show it: active = growth inhibition above about 70%; inactive = the rest.

Experiment: NCI Yeast Anticancer Drug Screen. Data for the sgs1 mgt1 strain (AID 161);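 also: 0% = growth of cultures given vehicle only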
Conditions: S. cerevisiae sgs1 mgt1 strain, at 50.0 µM, active compounds read high
Procedure, shortened: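 This yeast growth screen uses a strain with defined DNA-repair lesions; compound-treated growth is compared with vehicle-treated growth.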

| SMILES | growth inhibition |
| --- | --- |
| CC(C)c1cccc(C(C)C)c1NC(=O)C(=O)C1SC(=S)NC1=O (stereo not given) | -18.9% (inactive) |
| NC(=O)/C=C/c1ccc([N+](=O)[O-])cc1 | -9% (inactive) |
| CN(C)CCCn1c(=O)nc2n(-c3ccccc3)c3ccccc3nc-2c1=O | -10.4% (inactive) |
| Cc1ccc(C2OC(=O)C(=O)C2=O)cc1 (stereo not given) | -23.2% (inactive) |
| ClC1=C(Cl)C2(Cl)C3C(CC4C3C3(Cl)C(Cl)=C(Cl)C4(Cl)C3(Cl)Cl)C1(Cl)C2(Cl)Cl (stereo not given) | -2.75% (inactive) |
| COc1ccc(C(=O)c2ccccc2)c(N)c1 | -2.4% (inactive) |
| Cc1ccc(NC(=S)NC(=O)c2ccccc2)cc1 | 8.7% (inactive) |
| c1ccc2c3c([nH]c2c1)C1(CCCCC1)c1c([nH]c2ccccc12)C31CCCCC1 | -8.9% (inactive) |
| Brc1cccc(CCOCc2ccccc2)c1 | -4.3% (inactive) |
| CCN(CC)C(=O)C1C(C=C(C)C)C1(C)C (stereo not given) | 12.2% (inactive) |
| CCCC(C)(CC)C(=O)O (stereo not given) | 14.4% (inactive) |
| CC(C)(C)c1ccc(C(=O)NCSCC(NC(=O)CCC(N)C(=O)O)C(=O)NCC(=O)O)cc1 (stereo not given) | -10.7% (inactive) |
| COC(=O)CCBr | 28.8% (inactive) |
| Cc1ccc(N2CCN(CCC(=O)O)CC2)cc1 | 0.75% (inactive) |
| Cc1sc2nc3n(c(=O)c2c1C)N=C(c1ccccc1)CS3 | -33.3% (inactive) |
| CC1=CC(=O)N2[C@H](OC[C@@H]2C(C)C)O1 | 2.15% (inactive) |
| CC(/C=C/C(=O)c1sc(C(N)=S)nc1C)=C\c1ccccc1 | -6.8% (inactive) |
| CN(C)CCNC(=O)C(C)(C)Oc1ccc(C(=O)c2ccc(Cl)cc2)cc1Cl | -18.1% (inactive) |
| C=CC(=N)N | -5% (inactive) |
| Cc1ccc(S(=O)(=O)N/N=C/c2ccccc2)cc1 | 3.2% (inactive) |

| SMILES | growth inhibition |
| --- | --- |
| COC(=O)C(/C(=N/NC(N)=O)C(=O)Nc1c(C)cccc1C(C)(C)C)c1nc2ccc(Cl)cc2[nH]c1=O (stereo not given) | -7.4% (inactive) |
| [Cl][Pt+2][Cl].[NH-]C(CO)C([NH-])CO (stereo not given) | -10.3% (inactive) |
| N#CC(c1ccccc1)[N+](=O)[O-] (stereo not given) | -2.45% (inactive) |
| CN=NNc1ccccc1 | -6.45% (inactive) |
| Nc1ccc(C(C(=O)O)c2ccccc2)cc1Cl (stereo not given) | 20.9% (inactive) |
| O=c1cc(Cl)ncn1C1OC(CO)C(O)C1O (stereo not given) | -27.6% (inactive) |
| O=S(=O)(c1ccccc1)c1ccc(O)cc1 | -16.9% (inactive) |
| COC(=O)Cc1ccc2c(c1)Sc1ccc(CC(=O)OC)cc1N2C | -10.1% (inactive) |
| CCC(C)CN1C(=O)NC(C)(Cc2ccccc2)C1=O (stereo not given) | 1.15% (inactive) |
| CC(=O)CC(=O)NCCCc1ccccc1 | -21.6% (inactive) |
| COC(=O)C1(C)CCCC2(C)C3CC4OC4(C(C)C)CC3(O)CCC12 (stereo not given) | 4% (inactive) |
| COC(=O)c1c([N+](=O)[O-])ncn1C1CC(OC(C)=O)C(COC(C)=O)O1 (stereo not given) | -1.9% (inactive) |
| COC(=O)c1c(O)ccc(O)c1C(=O)OC | -13.6% (inactive) |
| COc1ccc(/C(=N/NS(=O)(=O)c2ccc([N+](=O)[O-])cc2)C2COC(=O)C2)cc1OC (stereo not given) | 3.25% (inactive) |
| COc1cc(/C=N/NC(=O)Cc2cccc3ccccc23)ccc1O | 3.05% (inactive) |
| Nc1nc(-c2ccncc2)cc(-c2cc(-c3ccncc3)nc(N)n2)n1 | -8.65% (inactive) |
| O=[N+]([O-])c1cccc(NC(c2ccccc2)S(=O)(=O)O)c1 (stereo not given) | 9.65% (inactive) |
| O=[N+]([O-])C(C(Cl)=C(Cl)Cl)=C(N1CCCCC1)N1CCCCC1 | -13.1% (inactive) |
| CC1(C)OCC2(CO1)CSCCCSCC1(COC(C)(C)OC1)CSCCCSC2 | -8.75% (inactive) |
| C=C1CCC2[C@](C)(CCC[C@]2(C)C(=O)O)[C@@H]1CCc1ccoc1 (stereo not given in full) | 73% (active) |

Experiment: NCI Yeast Anticancer Drug Screen. Data for the cln2 rad14 strain (AID 165);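 also: 0% = growth equal to vehicle treated cultures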
Conditions: S. cerevisiae cln2 rad14 strain, at 50.0 µM, active compounds read high
Procedure, shortened: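 Growth inhibition, relative to vehicle-treated controls, is the read-out. The test organism is a yeast strain with defined genetic alterations, cln2 rad14.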

| SMILES | growth inhibition |
| --- | --- |
| CC1=CC(=O)N2[C@H](OC[C@@H]2C(C)C)O1 | 14.7% (inactive) |
| Cc1ccc(S(=O)(=O)N/N=C/c2ccccc2)cc1 | -27.6% (inactive) |
| N#CC(c1ccccc1)[N+](=O)[O-] (stereo not given) | 9.3% (inactive) |
| COC(=O)Cc1ccc2c(c1)Sc1ccc(CC(=O)OC)cc1N2C | -18.2% (inactive) |
| CC1(C)OCC2(CO1)CSCCCSCC1(COC(C)(C)OC1)CSCCCSC2 | -11.8% (inactive) |

Experiment: NCI Yeast Anticancer Drug Screen. Data for the bub3 strain (AID 167)
Conditions: S. cerevisiae bub3 mutant strain, at 50.0 µM, active compounds read high
Procedure, shortened: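 Readout: yeast growth inhibition, expressed relative to vehicle-only wells. The test organism is a mutant strain from a panel with lesions in DNA repair or checkpoint genes.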

| SMILES | growth inhibition |
| --- | --- |
| CC(C)c1cccc(C(C)C)c1NC(=O)C(=O)C1SC(=S)NC1=O (stereo not given) | -11.3% (inactive) |
| NC(=O)/C=C/c1ccc([N+](=O)[O-])cc1 | 4.6% (inactive) |
| CN(C)CCCn1c(=O)nc2n(-c3ccccc3)c3ccccc3nc-2c1=O | 2.35% (inactive) |
| Cc1ccc(C2OC(=O)C(=O)C2=O)cc1 (stereo not given) | -32% (inactive) |
| ClC1=C(Cl)C2(Cl)C3C(CC4C3C3(Cl)C(Cl)=C(Cl)C4(Cl)C3(Cl)Cl)C1(Cl)C2(Cl)Cl (stereo not given) | 0.15% (inactive) |
| COc1ccc(C(=O)c2ccccc2)c(N)c1 | -17.9% (inactive) |
| Cc1ccc(NC(=S)NC(=O)c2ccccc2)cc1 | 3.3% (inactive) |
| c1ccc2c3c([nH]c2c1)C1(CCCCC1)c1c([nH]c2ccccc12)C31CCCCC1 | -20.4% (inactive) |
| Brc1cccc(CCOCc2ccccc2)c1 | 0.5% (inactive) |
| CCN(CC)C(=O)C1C(C=C(C)C)C1(C)C (stereo not given) | -10.1% (inactive) |
| CCCC(C)(CC)C(=O)O (stereo not given) | 1.95% (inactive) |
| CC(C)(C)c1ccc(C(=O)NCSCC(NC(=O)CCC(N)C(=O)O)C(=O)NCC(=O)O)cc1 (stereo not given) | 0.85% (inactive) |
| COC(=O)CCBr | -1.9% (inactive) |
| Cc1ccc(N2CCN(CCC(=O)O)CC2)cc1 | -41.6% (inactive) |
| Cc1sc2nc3n(c(=O)c2c1C)N=C(c1ccccc1)CS3 | -31.4% (inactive) |
| CC(/C=C/C(=O)c1sc(C(N)=S)nc1C)=C\c1ccccc1 | -5.8% (inactive) |
| CN(C)CCNC(=O)C(C)(C)Oc1ccc(C(=O)c2ccc(Cl)cc2)cc1Cl | -30.8% (inactive) |
| C=CC(=N)N | 6.6% (inactive) |

| SMILES | growth inhibition |
| --- | --- |
| COC(=O)C(/C(=N/NC(N)=O)C(=O)Nc1c(C)cccc1C(C)(C)C)c1nc2ccc(Cl)cc2[nH]c1=O (stereo not given) | -11.2% (inactive) |
| [Cl][Pt+2][Cl].[NH-]C(CO)C([NH-])CO (stereo not given) | -27.9% (inactive) |
| CN=NNc1ccccc1 | 14.8% (inactive) |
| Nc1ccc(C(C(=O)O)c2ccccc2)cc1Cl (stereo not given) | 12.3% (inactive) |
| O=c1cc(Cl)ncn1C1OC(CO)C(O)C1O (stereo not given) | -27.6% (inactive) |
| O=S(=O)(c1ccccc1)c1ccc(O)cc1 | -8.35% (inactive) |
| CCC(C)CN1C(=O)NC(C)(Cc2ccccc2)C1=O (stereo not given) | 7.85% (inactive) |
| CC(=O)CC(=O)NCCCc1ccccc1 | -6.9% (inactive) |
| COC(=O)C1(C)CCCC2(C)C3CC4OC4(C(C)C)CC3(O)CCC12 (stereo not given) | -12.1% (inactive) |
| COC(=O)c1c([N+](=O)[O-])ncn1C1CC(OC(C)=O)C(COC(C)=O)O1 (stereo not given) | -17.7% (inactive) |
| COC(=O)c1c(O)ccc(O)c1C(=O)OC | -6.4% (inactive) |
| COc1ccc(/C(=N/NS(=O)(=O)c2ccc([N+](=O)[O-])cc2)C2COC(=O)C2)cc1OC (stereo not given) | 14% (inactive) |
| COc1cc(/C=N/NC(=O)Cc2cccc3ccccc23)ccc1O | 39.4% (inactive) |
| Nc1nc(-c2ccncc2)cc(-c2cc(-c3ccncc3)nc(N)n2)n1 | -12.3% (inactive) |
| O=[N+]([O-])c1cccc(NC(c2ccccc2)S(=O)(=O)O)c1 (stereo not given) | 8.75% (inactive) |
| O=[N+]([O-])C(C(Cl)=C(Cl)Cl)=C(N1CCCCC1)N1CCCCC1 | -19.4% (inactive) |
| C=C1CCC2[C@](C)(CCC[C@]2(C)C(=O)O)[C@@H]1CCc1ccoc1 (stereo not given in full) | 73.8% (active) |
